From the supplement of paper PMC8728848
Only a selection was taken, and the strongest signals are over-represented in it overall.

Tests used:
Assay in all cases: glycan array binding signal (z-score within array); higher = stronger binding
Conditions in all cases: glycan notation: IUPAC condensed, linker removed
[1] = biological target: Fuc(a1-2)Gal(b1-3)GlcNAc(b1-3)Gal(b1-4)Glc
How it was run: (§1)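 From the Consortium for Functional Glycomics database, 3228 arrays were curated, keeping only those whose protein sequence was available. Binding is given as a within-array Z-score averaged across arrays sharing a protein sequence and across linkers. Negative Z-scores can be read as non-binding.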

[2] = biological target: Fuc(a1-2)Gal(b1-3)GlcNAc6S
How it was run: as §1

[3] = biological target: Fuc(a1-2)Gal(b1-3)[Fuc(a1-4)]GlcNAc
How it was run: as §1

[4] = biological target: Fuc(a1-2)Gal(b1-4)Fuc(a1-3)]GlcNAc(b1-2)Man(a1-3)[Fuc(a1-2)Gal(b1-4)[Fuc(a1-3)]GlcNAc(b1-2)Man(a1-6)]Man(b1-4)GlcNAc(b1-4)GlcNAc
How it was run: as §1

[5] = biological target: Fuc(a1-2)Gal(b1-4)GlcNAc(b1-3)[Fuc(a1-2)Gal(b1-4)GlcNAc(b1-6)]GalNAc
How it was run: as §1

[6] = biological target: Fuc(a1-2)Gal(b1-4)[Fuc(a1-3)]GlcNAc(b1-3)Gal(b1-4)[Fuc(a1-3)]GlcNAc
How it was run: as §1

[7] = biological target: Fuc(a1-2)[Gal(a1-3)]Gal(b1-4)GlcNAc(b1-2)Man(a1-3)[Fuc(a1-2)[Gal(a1-3)]Gal(b1-4)GlcNAc(b1-2)Man(a1-6)]Man(b1-4)GlcNAc(b1-4)[Fuc(a1-6)]GlcNAc
How it was run: as §1

[8] = biological target: Fuc(a1-3)[Gal(b1-4)]GlcNAc(b1-3)Gal(b1-4)[Fuc(a1-3)]GlcNAc(b1-3)Gal(b1-4)[Fuc(a1-3)]GlcNAc
How it was run: as §1

[9] = biological target: Fuc(a1-3)[Gal(b1-4)]GlcNAc(b1-3)GalNAc
How it was run: as §1

[10] = biological target: Gal(a1-3)Gal(b1-3)GlcNAc(b1-2)Man(a1-3)[Gal(a1-3)Gal(b1-3)GlcNAc(b1-2)Man(a1-6)]Man(b1-4)GlcNAc(b1-4)GlcNAc
How it was run: as §1

[11] = biological target: Gal(a1-3)Gal(b1-3)GlcNAc(b1-3)GalNAc
How it was run: as §1

[12] = biological target: Gal(a1-3)Gal(b1-4)GlcNAc(b1-3)GalNAc
How it was run: as §1

[13] = biological target: Gal(a1-3)Gal(b1-4)[Fuc(a1-3)]GlcNAc(b1-2)Man(a1-3)[Gal(a1-3)Gal(b1-4)[Fuc(a1-3)]GlcNAc(b1-2)Man(a1-6)]Man(b1-4)GlcNAc(b1-4)GlcNAc
How it was run: as §1

[14] = biological target: Gal(a1-4)Gal(b1-4)GlcNAc(b1-3)Gal(b1-4)Glc
How it was run: as §1

[15] = biological target: Gal(a1-4)GlcNAc
How it was run: as §1

[16] = biological target: Gal(b1-2)Gal
How it was run: as §1

[17] = biological target: Gal(b1-3)GlcNAc(b1-2)Man(a1-3)[Gal(b1-3)GlcNAc(b1-2)Man(a1-6)]Man(b1-4)GlcNAc(b1-4)GlcNAc
How it was run: as §1

[18] = biological target: Gal(b1-3)GlcNAc(b1-3)Gal(b1-4)GlcNAc(b1-3)Gal(b1-4)GlcNAc(b1-2)[Gal(b1-3)GlcNAc(b1-3)Gal(b1-4)GlcNAc(b1-3)Gal(b1-4)GlcNAc(b1-6)]Man(a1-6)[Gal(b1-3)GlcNAc(b1-3)Gal(b1-4)GlcNAc(b1-3)Gal(b1-4)GlcNAc(b1-2)Man(a1-3)]Man(b1-4)GlcNAc(b1-4)[Fuc(a1-6)]GlcNAc
How it was run: as §1

[19] = biological target: Gal(b1-3)GlcNAc6S
How it was run: as §1

[20] = biological target: Gal(b1-3)[Fuc(a1-4)]GlcNAc(b1-6)GalNAc
How it was run: as §1

[21] = biological target: Gal(b1-4)GlcNAc(b1-2)Man(a1-3)[GlcNAc(b1-4)][Gal(b1-4)GlcNAc(b1-2)Man(a1-6)]Man(b1-4)GlcNAc(b1-4)GlcNAc
How it was run: as §1

[22] = biological target: Gal(b1-4)GlcNAc(b1-2)[Gal(b1-4)GlcNAc(b1-4)]Man(a1-3)[GlcNAc(b1-4)][Gal(b1-4)GlcNAc(b1-2)Man(a1-6)]Man(b1-4)GlcNAc(b1-4)GlcNAc
How it was run: as §1

[23] = biological target: Gal(b1-4)GlcNAc(b1-2)[Gal(b1-4)GlcNAc(b1-6)]Man(a1-6)[GlcNAc(b1-4)][Gal(b1-4)GlcNAc(b1-2)Man(a1-3)]Man(b1-4)GlcNAc(b1-4)GlcNAc
How it was run: as §1

[24] = biological target: Gal(b1-4)GlcNAc(b1-3)Gal(b1-4)GlcNAc
How it was run: as §1

[25] = biological target: Gal(b1-4)GlcNAc(b1-3)Gal(b1-4)GlcNAc(b1-3)Gal(b1-4)GlcNAc(b1-3)Gal(b1-4)GlcNAc(b1-2)Man(a1-3)[Gal(b1-4)GlcNAc(b1-3)Gal(b1-4)GlcNAc(b1-3)Gal(b1-4)GlcNAc(b1-3)Gal(b1-4)GlcNAc(b1-2)Man(a1-6)]Man(b1-4)GlcNAc(b1-4)[Fuc(a1-6)]GlcNAc
How it was run: as §1

[26] = biological target: Gal(b1-4)GlcNAc(b1-3)Gal(b1-4)GlcNAc(b1-3)Gal(b1-4)GlcNAc(b1-3)Gal(b1-4)GlcNAc(b1-3)Gal(b1-4)GlcNAc(b1-3)Gal(b1-4)GlcNAc(b1-2)Man(a1-3)[Gal(b1-4)GlcNAc(b1-3)Gal(b1-4)GlcNAc(b1-3)Gal(b1-4)GlcNAc(b1-3)Gal(b1-4)GlcNAc(b1-3)Gal(b1-4)GlcNAc(b1-3)Gal(b1-4)GlcNAc(b1-2)Man(a1-6)]Man(b1-4)GlcNAc(b1-4)GlcNAc
How it was run: as §1

B1: AntigenI/IIA3VP1 (Streptococcus mutans), C9E3B4 (protein)
chain: AANEADYQAKLTAYQTELARVQKANADAKAAYEAAVAANNAANAALTAENTAIKKRNADAKADYEAKLAKYQADLAKYQKDLADYPVKLKAYEDEQASIKAALAELEKHKNEDGNLTEPSAQNLVYDLEPNANLSLTTDGKFLKASAVDDAFSKSTSKAKYDQKILQLDDLDITNLEQSNDVASSMELYGNFGDKAGWSTTVSNNSQVKWGSVLLERGQSATATYTNLQNSYYNGKKISKIVYKYTVDPKSKFQGQKVWLGIFTDPTLGVFASAYTGQVEKNTSIFIKNEFTFYDEDGKPINFDNALLSVASLNREHNSIEMAKDYSGKFVKISGSSIGEKNGMIYATDTLNFKQGEGGSRWTMYKNSQAGSGWDSSDAPNSWYGAGAIKMSGPNNYVTVGATSATNVMPVSDMPVVPGKDNTDGKKPNIWYSLNGKIRAVNVPKVTKEKPTPPVKPTAPTKPTYETEKPLKPAPVAPNYEKEPTPPTRLEHHHHHH
glycan array binding signal (z-score) [1]: -1.26
glycan array binding signal (z-score) [2]: 0.457
glycan array binding signal (z-score) [3]: 0.481
glycan array binding signal (z-score) [4]: 4.68
glycan array binding signal (z-score) [5]: 0.339
glycan array binding signal (z-score) [6]: 0.17
glycan array binding signal (z-score) [7]: 3.1
glycan array binding signal (z-score) [8]: -0.372
glycan array binding signal (z-score) [9]: 2.64
glycan array binding signal (z-score) [10]: 3.47
glycan array binding signal (z-score) [11]: 2.79
glycan array binding signal (z-score) [12]: -1.15
glycan array binding signal (z-score) [13]: 0.993
glycan array binding signal (z-score) [14]: -0.067
glycan array binding signal (z-score) [15]: -0.879
glycan array binding signal (z-score) [16]: -0.551
glycan array binding signal (z-score) [17]: 0.099
glycan array binding signal (z-score) [18]: 5.61
glycan array binding signal (z-score) [19]: 0.094
glycan array binding signal (z-score) [20]: 3.1
glycan array binding signal (z-score) [21]: -0.555
glycan array binding signal (z-score) [22]: -0.31
glycan array binding signal (z-score) [23]: -0.581
glycan array binding signal (z-score) [24]: -0.087
glycan array binding signal (z-score) [25]: 3.27
glycan array binding signal (z-score) [26]: 3.91
